Measured values published in PubChem BioAssay (EPA / NIEHS).
Activity calls are given as the source filed them. The calls were made as follows: active = hit-call score of the fitted dose curve at least 0.9, where 1 is the maximum; inactive = score below 0.9.

read-out: Macrophage colony-stimulating factor (MCSF), CSF1 (gene 1435); test: BSK_CASM3C_MCSF: BioMAP Diversity Plus: CASM3C Assay for Macrophage colony-stimulating factor (MCSF) Biomarker Activity (AID 2283044); settings: primary human coronary artery smooth muscle cells; actives raise or lower the signal;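 also: M-CSF protein amount quantified by ELISA after 24 h exposure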

| Structure (SMILES) | outcome | AC50 |
| --- | --- | --- |
| Cn1cc[nH]c1=S | inactive | – |
| CC(C)CC(C)O (stereo unspecified) | inactive | – |
| O=C1CN(N=Cc2ccc([N+](=O)[O-])o2)C(=O)N1 | inactive | – |
| OCc1ccccc1 | inactive | – |
| NC(=O)N(O)[C@@H]1COc2cc(OCc3ccccc3)ccc21 | inactive | – |
| C=CCc1cc(S(=O)(=O)c2ccc(O)c(CC=C)c2)ccc1O | – | 28.2 µM (active) |
| CC(C)C(=O)Nc1ccc([N+](=O)[O-])c(C(F)(F)F)c1 | inactive | – |
| CCn1nc(C)c2c1C(=O)NCC(c1ccc(O)cc1)=N2 | – | 2.51 µM (active) |
| COc1cc2c(c(OC)c1OC)-c1ccc(OC)c(=O)cc1[C@@H](NC(C)=O)CC2 | inactive | – |
| CNC(C)=O | inactive | – |
| CCOC(N)=O | inactive | – |
| FC(F)=C(F)C(F)(F)C(F)(F)C(F)(F)C(F)(F)C(F)(F)C(F)(F)F | inactive | – |
| c1ccc2cc3ccccc3cc2c1 | inactive | – |
| CCCCOC(=O)c1ccccc1 | inactive | – |
| O=C(Cl)C(F)(F)C(F)(F)C(F)(F)C(=O)Cl | inactive | – |
| Cn1c(=O)c2[nH]cnc2n(C)c1=O | inactive | – |
| CCCOc1ccc(S(=O)(=O)N2CCN(CC)CC2)cc1-c1nc2c(CC)n(Cc3ccccn3)nc2c(=O)[nH]1 | inactive | – |
| CC(C)CCCCCCOC(=O)C1CCCCC1C(=O)OCCCCCCC(C)C (stereo unspecified) | inactive | – |
| COS(C)(=O)=O | inactive | – |
| O=C(O)[C@H](O)[C@@H](O)C(=O)O | inactive | – |
| Cc1nccn1-c1ccc(Sc2cccc(C3(C(N)=O)CCOCC3)c2)cc1 | inactive | – |
| CCCc1ccccc1 | inactive | – |
| C[C@@H](Oc1ccc(CNC(=O)c2cccnc2Oc2ccc3c(c2)OCO3)c(F)c1)C(=O)O | inactive | – |
| Cc1ncc([C@@H](CCCCCCc2ccc3c(n2)NCCC3)CC(=O)O)cn1 | inactive | – |
| NNC(=O)c1ccncc1 | inactive | – |
| OC(CCl)CCl | inactive | – |
| OCCC(F)(F)C(F)(F)C(F)(F)C(F)(F)F | inactive | – |

read-out: Low-density lipoprotein receptor (LDLR), LDLR (gene 3949); test: BSK_CASM3C_LDLR: BioMAP Diversity Plus: CASM3C Assay for Low-density lipoprotein receptor (LDLR) Biomarker Activity (AID 2283045); settings: primary human coronary artery smooth muscle cells; actives raise or lower the signal;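 also: LDLR protein level on the cell surface quantified by ELISA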

| Structure (SMILES) | outcome | AC50 |
| --- | --- | --- |
| Cn1cc[nH]c1=S | inactive | – |
| CC(C)CC(C)O (stereo unspecified) | inactive | – |
| O=C1CN(N=Cc2ccc([N+](=O)[O-])o2)C(=O)N1 | inactive | – |
| OCc1ccccc1 | inactive | – |
| NC(=O)N(O)[C@@H]1COc2cc(OCc3ccccc3)ccc21 | inactive | – |
| C=CCc1cc(S(=O)(=O)c2ccc(O)c(CC=C)c2)ccc1O | – | 32.2 µM (active) |
| CC(C)C(=O)Nc1ccc([N+](=O)[O-])c(C(F)(F)F)c1 | – | 4.78 µM (active) |
| CCn1nc(C)c2c1C(=O)NCC(c1ccc(O)cc1)=N2 | inactive | – |
| COc1cc2c(c(OC)c1OC)-c1ccc(OC)c(=O)cc1[C@@H](NC(C)=O)CC2 | inactive | – |
| CNC(C)=O | inactive | – |
| CCOC(N)=O | inactive | – |
| FC(F)=C(F)C(F)(F)C(F)(F)C(F)(F)C(F)(F)C(F)(F)C(F)(F)F | inactive | – |
| c1ccc2cc3ccccc3cc2c1 | inactive | – |
| CCCCOC(=O)c1ccccc1 | inactive | – |
| O=C(Cl)C(F)(F)C(F)(F)C(F)(F)C(=O)Cl | inactive | – |
| Cn1c(=O)c2[nH]cnc2n(C)c1=O | inactive | – |
| CCCOc1ccc(S(=O)(=O)N2CCN(CC)CC2)cc1-c1nc2c(CC)n(Cc3ccccn3)nc2c(=O)[nH]1 | inactive | – |
| CC(C)CCCCCCOC(=O)C1CCCCC1C(=O)OCCCCCCC(C)C (stereo unspecified) | inactive | – |
| COS(C)(=O)=O | inactive | – |
| O=C(O)[C@H](O)[C@@H](O)C(=O)O | inactive | – |
| Cc1nccn1-c1ccc(Sc2cccc(C3(C(N)=O)CCOCC3)c2)cc1 | inactive | – |
| CCCc1ccccc1 | inactive | – |
| C[C@@H](Oc1ccc(CNC(=O)c2cccnc2Oc2ccc3c(c2)OCO3)c(F)c1)C(=O)O | inactive | – |
| Cc1ncc([C@@H](CCCCCCc2ccc3c(n2)NCCC3)CC(=O)O)cn1 | inactive | – |
| NNC(=O)c1ccncc1 | inactive | – |
| OC(CCl)CCl | inactive | – |
| OCCC(F)(F)C(F)(F)C(F)(F)C(F)(F)F | inactive | – |

read-out: Monocyte Chemoattractant Protein-1 (MCP1), CCL2 (gene 6347); test: BSK_CASM3C_MCP1: BioMAP Diversity Plus: CASM3C Assay for Monocyte Chemoattractant Protein-1 (MCP1) Biomarker Activity (AID 2283046); settings: primary human coronary artery smooth muscle cells; actives raise or lower the signal;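 also: MCP-1 level quantified by ELISA 24 h after dosing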

| Structure (SMILES) | outcome | AC50 |
| --- | --- | --- |
| Cn1cc[nH]c1=S | inactive | – |
| CC(C)CC(C)O (stereo unspecified) | inactive | – |
| O=C1CN(N=Cc2ccc([N+](=O)[O-])o2)C(=O)N1 | inactive | – |
| OCc1ccccc1 | inactive | – |
| NC(=O)N(O)[C@@H]1COc2cc(OCc3ccccc3)ccc21 | inactive | – |
| C=CCc1cc(S(=O)(=O)c2ccc(O)c(CC=C)c2)ccc1O | – | 16.2 µM (active) |
| CC(C)C(=O)Nc1ccc([N+](=O)[O-])c(C(F)(F)F)c1 | inactive | – |
| CCn1nc(C)c2c1C(=O)NCC(c1ccc(O)cc1)=N2 | inactive | – |
| COc1cc2c(c(OC)c1OC)-c1ccc(OC)c(=O)cc1[C@@H](NC(C)=O)CC2 | inactive | – |
| CNC(C)=O | inactive | – |
| CCOC(N)=O | inactive | – |
| FC(F)=C(F)C(F)(F)C(F)(F)C(F)(F)C(F)(F)C(F)(F)C(F)(F)F | inactive | – |
| c1ccc2cc3ccccc3cc2c1 | inactive | – |
| CCCCOC(=O)c1ccccc1 | inactive | – |
| O=C(Cl)C(F)(F)C(F)(F)C(F)(F)C(=O)Cl | inactive | – |
| Cn1c(=O)c2[nH]cnc2n(C)c1=O | inactive | – |
| CCCOc1ccc(S(=O)(=O)N2CCN(CC)CC2)cc1-c1nc2c(CC)n(Cc3ccccn3)nc2c(=O)[nH]1 | inactive | – |
| CC(C)CCCCCCOC(=O)C1CCCCC1C(=O)OCCCCCCC(C)C (stereo unspecified) | inactive | – |
| COS(C)(=O)=O | inactive | – |
| O=C(O)[C@H](O)[C@@H](O)C(=O)O | inactive | – |
| Cc1nccn1-c1ccc(Sc2cccc(C3(C(N)=O)CCOCC3)c2)cc1 | inactive | – |
| CCCc1ccccc1 | inactive | – |
| C[C@@H](Oc1ccc(CNC(=O)c2cccnc2Oc2ccc3c(c2)OCO3)c(F)c1)C(=O)O | inactive | – |
| Cc1ncc([C@@H](CCCCCCc2ccc3c(n2)NCCC3)CC(=O)O)cn1 | inactive | – |
| NNC(=O)c1ccncc1 | inactive | – |
| OC(CCl)CCl | inactive | – |
| OCCC(F)(F)C(F)(F)C(F)(F)C(F)(F)F | inactive | – |
